An excerpt weighted towards active compounds, which were near 4.8% of everything screened.
DAX1 inh-1: DAX1 (NR0B1) inhibitors on StAR promoter, primary screen, cell-based, luminescence, SF-1 (NR5A1), full-length DAX-1; HEK293T StAR-luciferase reporter, SF-1/DAX-1 repression relief; inhibition, % at 6.8 µM; actives 1.1% (n = 370,000); AID 652010, 2013;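 active means inhibition above the mean over all tested compounds plus 3 SD, cut at about 3.6% in these data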;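 further: 0% = DAX-1 cells with DMSO and 100% = cells lacking DAX-1 with DMSO; higher inhibition means more luminescence from relief of DAX-1 repression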
hcDAF12 agonist: H. contortus DAF-12 nuclear receptor activators, primary screen, cell-based, luminescence, HEK293, lit1-tk-luc reporter. actives 1.4% (n = 370,000). activation, % at 6.8 µM. HEK293 hcDAF-12 lit1-tk-luc reporter; 0% DMSO, 100% Δ7-dafachronic acid. AID 652067, 2013;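 active means activation above the mean of all tested compounds plus 3 SD, cut at about 5.5% in these data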;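 further: 100% = response to 3 µM Δ7-dafachronic acid high control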
ssDAF12 agonist: S. stercoralis DAF-12 nuclear receptor activators, primary screen, cell-based, luminescence, HEK293, GRIP1 co-expression, lit1-tk-luc. Nuclear hormone receptor DAF-12 (Strongyloides stercoralis). HEK293 ssDAF-12/GRIP1 lit1-tk-luc reporter; % of 3 µM dafachronic acid response. activation, % at 6.8 µM. actives 1% (n = 370,000). AID 652126, 2013;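 active means activation above the mean over all tested compounds plus 3 SD, cut at about 0.9% in these data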;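 further: 0% = DMSO-only wells and 100% = 3 µM delta7-dafachronic acid wells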
NR1D1 modulator: modulators of Rev-erb alpha DNA binding, primary screen, biochemical, FITC-DNA, fluorescence polarization, uHTS; Nuclear receptor subfamily 1 group D member 1 (Homo sapiens), P20393; Rev-erbα–FITC-DNA binding, 90 min; activity, % at 10 µM; actives 0.79% (n = 370,000);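 active means activity above about 14%, limit read from the data; passing the limit was not always enough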;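 further: 0% = DMSO wells with 35 nM protein and 100% = DMSO wells with 750 nM protein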
hgDAF12 agonist: H. glycines DAF-12 receptor agonists, primary screen, cell-based, luminescence, HEK293, GAL4 fusion, UAS-luciferase. Nuclear hormone receptor DAF-12 (Heterodera glycines), GAL4 fusion. actives 1.8% (n = 370,000). HEK293 GAL4-hgDAF12 UAS-luciferase reporter, agonist luminescence; normalized to butyrate control. activation, % at 6.8 µM;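 active means activation above a cutoff set at the mean of all screened compounds plus 3 SD, cut at about 10% in these data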;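 further: 0% = DMSO wells and 100% = sodium butyrate wells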
DAX1 inh-2: DAX1 (NR0B1) inhibitors, primary screen, cell-based, HEK293, Gal4-DAX1, luciferase luminescence. actives 0.99% (n = 340,000). Nuclear receptor subfamily 0 group B member 1 (Homo sapiens), P51843. AID 504766, 2011. inhibition, % at 6.75 µM. HEK293 Gal4-DAX1 luciferase reporter;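 active means inhibition above the mean over all tested compounds plus 3 SD, cut at about 4.2% in these data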;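 further: 0% = DAX1-transfected cells with DMSO and 100% = empty-vector control cells with DMSO; inhibition shows as a rise in luminescence from relieved DAX1 repression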
Target sequence (P51843 207-470 limits assumed): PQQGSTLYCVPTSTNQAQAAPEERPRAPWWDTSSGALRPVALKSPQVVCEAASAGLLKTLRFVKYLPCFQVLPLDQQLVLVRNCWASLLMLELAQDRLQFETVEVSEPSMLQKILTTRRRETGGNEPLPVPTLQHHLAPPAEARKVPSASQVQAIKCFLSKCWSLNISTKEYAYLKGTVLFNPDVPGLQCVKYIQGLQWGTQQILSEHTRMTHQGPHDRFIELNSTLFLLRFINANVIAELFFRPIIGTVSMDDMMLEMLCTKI
DAX1 inh confirm: DAX1 (NR0B1) inhibitors relieving SF-1 repression, confirmation, cell-based, luminescence, HEK293T, full-length DAX-1, SF-1 activated StAR promoter; HEK293T StAR-promoter luciferase reporter, SF-1/DAX-1 repression; shares compounds with DAX1 inh-1; actives 87% (n = 2,400); inhibition, % at 6.8 µM; AID 652134, 2013;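 active means inhibition above the average of every tested compound plus 3 SD, cut at about 3.8% in these data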;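 further: 0% = DAX-1 cells with DMSO and 100% = no DAX-1 control cells with DMSO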
SF1 AF2mut Luc: StAR reporter signal changes without DAX1, counter-screen for DAX1 inhibitor project, cell-based, luminescence, AF-2 mutant SF-1, transactivation; shares compounds with DAX1 inh-1; HEK293 StAR-luciferase, SF-1 AF2 mutant; inhibition, % at 6.8 µM; actives 78% (n = 2,400);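 active means inhibition above the mean of all tested compounds plus 3 SD, cut at about 3% in these data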;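 further: 0% = DAX-1 transfected cells with DMSO and 100% = cells without DAX-1 with DMSO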
LXR ag: LXR agonists, Gal4 luciferase reporter, confirmation, counter-screen for hcDAF-12 agonist project, cell-based, luminescence, HEK293, H. contortus campaign; shares compounds with hcDAF12 agonist; HEK293 Gal4-LXR tk-luc reporter, 24 h; normalized: DMSO 0%, positive control 100%; activation, % at 6.8 µM; 3,400 tested, under 10 active; AID 743027, 2013;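 active means mean percent activation of the reporter above a cutoff set as the average over tested compounds plus their standard deviation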
hcDAF12 conf: H. contortus DAF-12 receptor agonists, confirmation, cell-based, luminescence, HEK293, lit1-tk-luc, triplicate; shares compounds with hcDAF12 agonist; HEK293 hcDAF-12 lit1-tk-luc reporter; % of Δ7-dafachronic acid response; actives 61% (n = 3,400); activation, % at 6.8 µM; AID 743032, 2013;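 active means mean activation across triplicate tests above the threshold derived from the earlier primary screen, cut at about 5.5% in these data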;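 further: 0% = DMSO only wells and 100% = 3 µM Δ7-dafachronic acid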
hgDAF12 ag: H. glycines DAF-12 receptor agonists, confirmation, cell-based, luminescence, HEK293, GAL4-LBD fusion; shares compounds with hgDAF12 agonist; HEK293 GAL4-hgDAF12 luciferase reporter, agonist mode; percent of butyrate response; activation, % at 6.8 µM; actives 80% (n = 3,300); AID 743050, 2013;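 active means mean activation over triplicate wells above the hit cutoff derived from the earlier primary screen, cut at about 11% in these data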;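 further: 0% = DMSO low control and 100% = 2 mM sodium butyrate high control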
LXR ag 2: LXR agonists, Gal4 luciferase reporter, confirmation, counter-screen for hgDAF-12 agonist project, cell-based, luminescence, HEK293, H. glycines campaign. shares compounds with hgDAF12 agonist. 24 h. activation, % at 6.8 µM. 3,300 tested, under 10 active. AID 743051, 2013;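 active means mean activation of the triplicate above a set limit carried over from the primary screen, none filed active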
An asterisk follows results filed as active; x = no result shown.

SMILES	DAX1 inh-1	hcDAF12 agonist	ssDAF12 agonist	NR1D1 modulator	hgDAF12 agonist	DAX1 inh-2	DAX1 inh confirm	SF1 AF2mut Luc	LXR ag	hcDAF12 conf	hgDAF12 ag	LXR ag 2
Cc1ccc(-c2cc(C(=O)N=Nc3c(O)[nH]c4ccccc34)[nH]n2)cc1C	1	-4	-1	-25	0	x	x	x	x	x	x	x
Cc1cc(/C=N/NC(N)=S)c(C)n1-c1ccc(Cl)c(Cl)c1	-2	-3	-1	-2	0	-3	x	x	x	x	x	x
O=C(NN=C1CCCC1)c1cc(-c2ccccc2)n[nH]1	0	-2	-1	-1	2	-1	x	x	x	x	x	x
CN(CC(=O)Nc1ccccc1Br)C(=O)c1cc2c(s1)CCCCC2	6.4*	2	0	-2	14*	4.2*	7.5*	4.9*	x	x	11*	0
CC(C)(C)OC(=O)NCCc1ccccc1/C=C/S(=O)(=O)NCc1ccccc1	-2	-2	-1	5	1	x	x	x	x	x	x	x
COc1ccc(C(C(=O)N(C)C2CCCC2)N(Cc2ccc(F)cc2)C(=O)c2csc(N3CCOCC3)n2)cc1OC (stereo not given)	-1	0	-1	-3	-1	x	x	x	x	x	x	x
COc1ccc(C(=O)Nc2nnc(SCC(=O)Nc3ccc(NC(C)=O)cc3)s2)c(OC)c1	13*	8.7*	1	-15	14*	9.3*	14*	7.2*	1	7.6*	19*	1
Brc1ccc2nc(-c3c[nH]c4ccccc34)cn2c1	8.8*	11*	0	-5	22*	6.2*	18*	8.5*	2	9.6*	21*	1
COC(=O)C(CN)CN1C(=O)c2ccccc2C1=O (stereo not given)	0	-2	-1	7	0	x	x	x	x	x	x	x
Cc1ccsc1C(=O)Nc1ccc2c(c1)OCCO2	4.6*	5	-1	-2	21*	-1	14*	7.7*	x	x	15*	1
CC1CCCC(C)N1C(=O)CSc1nnc(-c2cccs2)o1 (stereo not given)	4.7*	5	0	-4	18*	2	11*	8.0*	x	x	17*	1
O=C(Nc1nnc([C@@H]2C[C@H](O)[C@@H](CO)O2)s1)c1cccc2ccccc12	5.0*	4	1	-11	25*	x	8.7*	5.6*	x	x	13*	1
Nc1nnc(CC(=O)N/N=C/c2ccc(-c3ccc(F)cc3)o2)s1	0	-2	-2	4	-1	x	x	x	x	x	x	x
Cc1cccc(/C(N)=N/OC(=O)c2ccc3c(c2)OCO3)c1	5.4*	8.6*	0	-4	15*	1	11*	6.8*	1	6.7*	14*	1
CN(C)c1ccc(N=Nc2ccc3ncccc3c2)cc1	9.3*	6.0*	1.5*	20	20*	5.8*	22*	7.3*	x	x	21*	1
CCCC(=O)Nc1nc(-c2ccc3c(c2)OCCO3)cs1	5.6*	4	-1	0	14*	3	6.5*	4.8*	x	x	11*	1
CCCCN1C(C)=CC(=C2C(=O)c3ccccc3C2=O)C=C1C	6.7*	7.5*	0	2	22*	1	6.1*	3	2	11*	12*	1
COc1ccc(N=C2C(=Nc3ccc(OC)cc3)N(c3ccccc3)C(=S)N2C(=O)c2ccc(Cl)cc2)cc1	4.5*	4	0	4	15*	0	6.0*	5.8*	x	x	18*	1
O=C(Cc1cn(Cc2ccccc2)c2ccccc12)Nc1ccc(Nc2cccnc2)c(Br)c1	-1	-3	-2	2	1	x	x	x	x	x	x	x
Cc1ccc(C(=O)c2c3ccc(C(F)(F)F)cc3[n+]([O-])n2CCCC(N)=O)cc1	0	3	-1	0	0	1	x	x	x	x	x	x
Cc1ccc2nc(/C=C/c3cccc(F)c3)ccc2c1	5.1*	8.3*	2.8*	1	21*	2	10*	5.1*	2	8.7*	20*	1
CCCCOc1ccc(C(=O)NC2CCCCN(Cc3ccc(C)cc3)C2=O)cc1 (stereo not given)	-3	-3	-2	1	-1	x	x	x	x	x	x	x
COCCn1c(-c2ccc(C)cc2)nc2c(c(=O)c3ccccc3n2C)c1=O	-1	-2	-1	-3	-4	0	x	x	x	x	x	x
Cc1c(Cl)ccc2sc(NC(=O)c3ccco3)nc12	6.0*	10*	1.2*	3	21*	3	12*	8.7*	2	9.9*	21*	1

Screens: PubChem BioAssay, several laboratories
